# Results as given in the supplement of paper PMC8728848.
# About 410 targets per protein were measured; listed, in parts, are those with the strongest signals and a random draw of the rest.
# B1: Vd2LysM (Verticillium dahliae) (protein)
# chain: YRRTCSHTGKGEGWYIIRRGDNFNAVAADFCTSTNVLTEWNHISTITDNMVNTKIKVPCRWNAGKQRDCLKDQKSSNGWYHIVSGDELKDIAYDFCTTSGSLAGMNGISNPDYIKANTDIVVPCSWN
# Experiments:
# Assay in all cases: glycan array binding signal (z-score within array); higher = stronger binding
# Conditions in all cases: glycan notation: IUPAC condensed, linker removed
# [1] = target: Fuc(a1-2)Gal(b1-3)GalNAc(a1-3)[Fuc(a1-2)]Gal(b1-4)Glc
# Procedure, shortened: (§1)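 Negative Z-scores can be read as non-binding. The Z-score is calculated within each array and then averaged across arrays of one protein sequence at different concentrations or buffers and across linkers. Arrays, 3228 in all, were curated from the Consortium for Functional Glycomics database and kept only where the protein sequence was available.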
# Fuc(a1-2)Gal(b1-3)GlcNAc = target: Fuc(a1-2)Gal(b1-3)GlcNAc
# Procedure, shortened: as §1
# [2] = target: Fuc(a1-2)Gal(b1-3)GlcNAc(b1-3)GalNAc
# Procedure, shortened: as §1
# [3] = target: Fuc(a1-2)Gal(b1-4)GlcNAc(b1-3)Gal(b1-4)GlcNAc
# Procedure, shortened: as §1
# [4] = target: Fuc(a1-2)Gal(b1-4)[Fuc(a1-3)]GlcNAc(b1-2)[Fuc(a1-2)Gal(b1-4)[Fuc(a1-3)]GlcNAc(b1-4)]Man(a1-3)[Fuc(a1-2)Gal(b1-4)[Fuc(a1-3)]GlcNAc(b1-2)Man(a1-6)]Man(b1-4)GlcNAc(b1-4)GlcNAc
# Procedure, shortened: as §1
# [5] = target: Fuc(a1-2)[Gal(a1-3)]Gal(b1-4)GlcNAc(b1-2)Man(a1-3)[Fuc(a1-2)[Gal(a1-3)]Gal(b1-4)GlcNAc(b1-2)Man(a1-6)]Man(b1-4)GlcNAc(b1-4)GlcNAc
# Procedure, shortened: as §1
# [6] = target: Fuc(a1-2)[GalNAc(a1-3)]Gal(b1-4)[Fuc(a1-3)]GlcNAc(b1-3)GalNAc
# Procedure, shortened: as §1
# [7] = target: Fuc(a1-3)[Gal3S(b1-4)]GlcNAc
# Procedure, shortened: as §1
# [8] = target: Gal(a1-3)Gal(b1-3)GlcNAc(b1-2)Man
# Procedure, shortened: as §1
# Gal(a1-3)Gal(b1-4)GlcNAc = target: Gal(a1-3)Gal(b1-4)GlcNAc
# Procedure, shortened: as §1
# [9] = target: Gal(a1-3)Gal(b1-4)GlcNAc(b1-2)Man(a1-3)[Gal(a1-3)Gal(b1-4)GlcNAc(b1-2)Man(a1-6)]Man(b1-4)GlcNAc(b1-4)GlcNAc
# Procedure, shortened: as §1
# Gal(b1-3)GlcNAc = target: Gal(b1-3)GlcNAc
# Procedure, shortened: as §1
# [10] = target: Gal(b1-3)GlcNAc(b1-3)Gal(b1-3)GlcNAc
# Procedure, shortened: as §1
# [11] = target: Gal(b1-3)GlcNAc(b1-3)Gal(b1-4)GlcNAc(b1-2)Man(a1-3)[Gal(b1-3)GlcNAc(b1-3)Gal(b1-4)GlcNAc(b1-2)Man(a1-6)]Man(b1-4)GlcNAc(b1-4)GlcNAc
# Procedure, shortened: as §1
# [12] = target: Gal(b1-3)GlcNAc(b1-3)Gal(b1-4)GlcNAc(b1-2)[Gal(b1-3)GlcNAc(b1-3)Gal(b1-4)GlcNAc(b1-6)]Man(a1-6)[Gal(b1-3)GlcNAc(b1-3)Gal(b1-4)GlcNAc(b1-2)Man(a1-3)]Man(b1-4)GlcNAc(b1-4)[Fuc(a1-6)]GlcNAc
# Procedure, shortened: as §1
# [13] = target: Gal(b1-3)GlcNAc(b1-3)Gal(b1-4)GlcNAc(b1-3)Gal(b1-4)GlcNAc(b1-2)[Gal(b1-3)GlcNAc(b1-3)Gal(b1-4)GlcNAc(b1-3)Gal(b1-4)GlcNAc(b1-6)]Man(a1-6)[Gal(b1-3)GlcNAc(b1-3)Gal(b1-4)GlcNAc(b1-3)Gal(b1-4)GlcNAc(b1-2)Man(a1-3)]Man(b1-4)GlcNAc(b1-4)[Fuc(a1-6)]GlcNAc
# Procedure, shortened: as §1
# [14] = target: Gal(b1-3)[Fuc(a1-4)]GlcNAc(b1-2)Man(a1-3)[Gal(b1-3)[Fuc(a1-4)]GlcNAc(b1-2)Man(a1-6)]Man(b1-4)GlcNAc(b1-4)[Fuc(a1-6)]GlcNAc
# Procedure, shortened: as §1
# Gal(b1-4)Glc = target: Gal(b1-4)Glc
# Procedure, shortened: as §1
# [15] = target: Gal(b1-4)GlcNAc(b1-2)Man(a1-3)[Gal(b1-4)GlcNAc(b1-2)Man(a1-6)]Man(b1-4)GlcNAc(b1-4)GlcNAc
# Procedure, shortened: as §1
# [16] = target: Gal(b1-4)GlcNAc(b1-3)Gal(b1-3)GalNAc
# Procedure, shortened: as §1
# [17] = target: Gal(b1-4)GlcNAc(b1-3)Gal(b1-4)GlcNAc(b1-2)[Gal(b1-4)GlcNAc(b1-3)Gal(b1-4)GlcNAc(b1-6)]Man(a1-6)[Gal(b1-4)GlcNAc(b1-3)Gal(b1-4)GlcNAc(b1-2)Man(a1-3)]Man(b1-4)GlcNAc(b1-4)[Fuc(a1-6)]GlcNAc
# Procedure, shortened: as §1
# Gal3S(b1-3)GalNAc = target: Gal3S(b1-3)GalNAc
# Procedure, shortened: as §1
# [18] = target: GalNAc(a1-3)GalNAc(b1-3)Gal(a1-4)Gal(b1-4)GlcNAc
# Procedure, shortened: as §1
# Glc(b1-6)Glc = target: Glc(b1-6)Glc
# Procedure, shortened: as §1
# [19] = target: GlcNAc(b1-2)[GlcNAc(b1-4)]Man(a1-3)[GlcNAc(b1-4)][GlcNAc(b1-2)Man(a1-6)]Man(b1-4)GlcNAc(b1-4)GlcNAc
# Procedure, shortened: as §1
# [20] = target: GlcNAc(b1-2)[GlcNAc(b1-4)]Man(a1-3)[GlcNAc(b1-4)][GlcNAc(b1-2)[GlcNAc(b1-6)]Man(a1-6)]Man(b1-4)GlcNAc(b1-4)[Fuc(a1-6)]GlcNAc
# Procedure, shortened: as §1
# [21] = target: GlcNAc(b1-3)Gal(b1-4)GlcNAc(b1-2)[GlcNAc(b1-3)Gal(b1-4)GlcNAc(b1-6)]Man(a1-6)[GlcNAc(b1-3)Gal(b1-4)GlcNAc(b1-2)Man(a1-3)]Man(b1-4)GlcNAc(b1-4)GlcNAc
# Procedure, shortened: as §1
# [22] = target: GlcNAc(b1-3)Gal(b1-4)GlcNAc(b1-3)GalNAc
# Procedure, shortened: as §1
# [23] = target: GlcNAc(b1-4)Gal(b1-4)GlcNAc
# Procedure, shortened: as §1
# [24] = target: GlcNAc(b1-4)GlcNAc(b1-4)GlcNAc(b1-4)GlcNAc(b1-4)GlcNAc
# Procedure, shortened: as §1
binder,measurement,setting,value
B1,glycan array binding signal (z-score),[1],2.91
same,glycan array binding signal (z-score),Fuc(a1-2)Gal(b1-3)GlcNAc,0.299
same,glycan array binding signal (z-score),[2],-0.965
same,glycan array binding signal (z-score),[3],0.247
same,glycan array binding signal (z-score),[4],0.533
same,glycan array binding signal (z-score),[5],-0.126
same,glycan array binding signal (z-score),[6],-0.592
same,glycan array binding signal (z-score),[7],0.699
same,glycan array binding signal (z-score),[8],0.43
same,glycan array binding signal (z-score),Gal(a1-3)Gal(b1-4)GlcNAc,-0.365
same,glycan array binding signal (z-score),[9],-1.06
same,glycan array binding signal (z-score),Gal(b1-3)GlcNAc,-0.257
same,glycan array binding signal (z-score),[10],0.452
same,glycan array binding signal (z-score),[11],0.151
same,glycan array binding signal (z-score),[12],6.69
same,glycan array binding signal (z-score),[13],2.23
same,glycan array binding signal (z-score),[14],-0.543
same,glycan array binding signal (z-score),Gal(b1-4)Glc,0.73
same,glycan array binding signal (z-score),[15],-0.349
same,glycan array binding signal (z-score),[16],0.984
same,glycan array binding signal (z-score),[17],2.2
same,glycan array binding signal (z-score),Gal3S(b1-3)GalNAc,-0.656
same,glycan array binding signal (z-score),[18],-0.212
same,glycan array binding signal (z-score),Glc(b1-6)Glc,-1.15
same,glycan array binding signal (z-score),[19],2.82
same,glycan array binding signal (z-score),[20],3.56
same,glycan array binding signal (z-score),[21],0.741
same,glycan array binding signal (z-score),[22],-1.11
same,glycan array binding signal (z-score),[23],-1.44
same,glycan array binding signal (z-score),[24],8.56
